This passage reports max response results from PubChem BioAssay AID2314 (National Center for Advancing Translational Sciences (NCATS), 2010).

The structures appear in SMILES notation. The campaign covered roughly 300,000 compounds. About 37,000 (12%) were called active. The sample holds actives, similar compounds and a random draw of the others, so the mix is not that of the screen. A number with no mark means an inactive call. Rule as the data show it: active = max response mostly above about 13% (no sharp cut-off); inactive = mostly below about 14%.

The nature of the test: Cycloheximide Counterscreen for Small Molecule Inhibitors of Shiga Toxin. Also: read at 38.3 µM for the half of the compounds with a filed dose; 0% is about no effect. The settings on record: cell reporter, cycloheximide protein synthesis inhibition counterscreen; hits give high values.
Regarding `CN1C(=O)c2ccc(C(=O)Nc3ccc(Br)cn3)cc2C1=O`, the max response was 1.67%. To `O=C(Cn1cc(C(=O)C2CC2)c2ccccc21)Nc1ccccc1Cl` belongs -7.35%; to `COc1ccc(CNC(=O)c2cc(C(=O)C3CC3)c[nH]2)cc1`, -0.249%. The value for `CNS(=O)(=O)c1cccc(C(=O)NC2CCCc3ccccc32)c1` (stereo not drawn) was -2.97%; that for `CC1C/C(=N/NC(=O)c2cccs2)CC(C)(C)C1` (stereo not drawn) was 32.2% (active). To `O=C(Nc1ccccc1)Nc1nnc(COc2ccccc2F)s1` belongs 0.805%; to `CCOC(=O)c1cc2ccccc2n1CC(=O)c1ccccc1`, 1.26%; to `CCC(O)C1CCN(Cc2cn(-c3ccc(OC)cc3)nc2-c2cccc(F)c2)CC1` (stereo not drawn), 10.6% (active).

With `CCOC(=O)c1cn(Cc2cccc(C)c2)nn1`, the max response is -0.759%.

Consider `Cc1ccc(CNC(=O)Cc2cn(C)c3ccccc23)cc1`, for which the max response was 11.6%. As to `Cc1ccccc1CSc1nnc(-c2cccnc2)n1N`, the max response was 16.2%.

For `O=C(N/N=C/c1cccc(OC(=O)c2ccc([N+](=O)[O-])cc2)c1)c1cccnc1`, the max response was -7.61%. To `O=C(CSc1nnc(-c2ccncc2)o1)NCc1ccc(Cl)cc1` belongs -4.87%. To `Cc1cc(C)cc(OCC(=O)Nc2cc(NC(=O)COc3cc(C)cc(C)c3)cc(C(=O)O)c2)c1` belongs -5.04%; to `O=C(COC(=O)c1c2c(nc3ccccc13)CCCC2)c1ccc(Br)s1`, 25% (active). The value for `Cc1ccc2[nH]c(C(=O)O)c(NC(=O)c3ccccc3[N+](=O)[O-])c2c1` was -2.43%. Turning to `O=C(NC1CCN(Cc2ccccc2)CC1)c1c(F)cccc1F`, the max response was -3.43%.

As to `COC(CNC(=O)c1ccc2c(c1)ncn2-c1cc(C)cc(C)c1)OC`, the max response was -5.14%. To `CCOc1ccc(CNC(=O)CCC(=O)N2CCSc3ccccc32)cc1` belongs 3.9%; to `CN1C(=O)C2(OCCCO2)c2cc(Cl)ccc21`, 0.948%; to `Cc1cc(C)c2c(Cn3ccnc3)cc(=O)oc2c1`, -3.34%. To `CC(=NCc1ccco1)c1c(C(F)(F)F)[nH]n(-c2nc3ccccc3s2)c1=O` belongs 48.5% (active). To `CCC(=O)c1ccc(N2CCN(C(=O)c3cc([N+](=O)[O-])ccc3F)CC2)c(F)c1` belongs -0.539%; to `CC(=O)N1c2ccc(S(=O)(=O)N3CCCC(C(=O)Nc4cccc(Cl)c4)C3)cc2CC1C` (stereo not drawn), -3.38%.

For `O=C(NNC(=S)Nc1ccc(Br)cc1Cl)c1ccco1`, the max response is 43.8% (active). Regarding `CC(NC(=O)c1ccc(N2CCNCC2)c([N+](=O)[O-])c1)C12CC3CC(CC(C3)C1)C2` (stereo not drawn), the max response is -1.62%. To `COc1ccc2[nH]c(=O)c(CN(Cc3cccnc3)S(=O)(=O)c3ccccc3F)cc2c1` belongs -2.1%. To `CCOC(=O)C1CCN(C(=O)Cn2nc(C)c3c(C)n(-c4ccccc4)nc3c2=O)CC1` belongs -0.326%. The value for `CCOC(=O)c1c(NC(C)=O)sc2c(O)c(Br)ccc12` was -7.21%.

`CCOc1ccc(Nc2nc(Cc3nnc(SCC(=O)c4ccc(C)cc4)o3)cs2)cc1`: the max response was -3.13%. To `CC(=O)Nc1cccc(-c2csc(Nc3cccc(C)n3)n2)c1` belongs 50.7% (active); to `Cc1ccc(C(=O)NC(=S)Nc2ccc(N3CCOCC3)cc2)cc1`, 13.6%; to `Clc1ccc(-c2nnc(SCc3nc4ccccc4s3)o2)cc1`, 31.5% (active).

`CCSc1ncc(Cl)c(C(=O)Nc2cc(C)ccc2C)n1`: the max response is -0.976%.

Consider `COc1ccc(CCNS(=O)(=O)c2cn(C)nc2C)cc1`, for which the max response was -0.628%. On to `COc1ccc(Br)cc1C(=O)NC(=S)Nc1cc(-c2nc3ccccc3[nH]2)ccc1C`, for which the max response was 24.4%. On to `c1ccc2cc3[nH]c(CN4CCCCC4)nc3cc2c1`, for which the max response was 31.1%. The value for `COC(C(=O)Nc1ccc(C(C)=O)cc1)c1ccccc1` (stereo not drawn) was -2.94%; that for `NC(=O)Cn1c(=O)oc2ccccc21` was -2.47%. To `COC(=O)c1nc(NC(=O)c2ccccc2)n[nH]1` belongs -3.23%; to `O=S(=O)(NC1CC2CCC1C2)c1ccc(Cl)cc1` (stereo not drawn), -1.85%; to `Cc1ccc(N(CC(=O)NCC2CCCO2)C(=O)CNS(=O)(=O)c2ccc(Cl)cc2)cc1` (stereo not drawn), -3.88%. The value for `Oc1c(Br)cc(/C=N/NC(=S)NCC2CCCO2)cc1Br` (stereo not drawn) was 1.44%.

With `COc1ccc2c(c1)CCc1cn3ncc(C#N)c3nc1-2`, the max response is -3.03%.

In the case of `CC(=O)N(C)c1ccc(NC(=O)C(F)(F)F)cc1`, the max response is -1.33%. For `Cc1cccc(N=C2NC(=O)/C(=C/c3cn(C)c4ccccc34)S2)c1`, the max response was 3.29%. The value for `Cc1cc(=O)oc2cc(OCCC[n+]3ccccc3)ccc12` was 1.33%; that for `CN(C)c1ccc(-n2cccc2/C=N/n2cnnc2)cc1` was 36.3% (active).

`Cc1ccc(C(=O)Nc2ccccc2C(=O)NC2CCCCC2)cc1S(=O)(=O)N1CCOCC1`: the max response is 12%.

As for `O=C(Nc1c2c(nn1-c1ccccc1)CS(=O)(=O)C2)C1CCCC1`, the max response was -1.45%. The value for `C=CCN1C(=O)C(O)(CC(=O)c2ccc(Cl)cc2)c2ccccc21` (stereo not drawn) was -1.68%. The value for `CCOC(=O)CNc1nc(Cl)nc(Nc2ccccc2)n1` was 45.2% (active). To `Cc1cc(Br)ccc1NC(=O)c1sc2ncn(CC(=O)N3CCN(c4ccccn4)CC3)c(=O)c2c1C` belongs -5.58%; to `CN1CCN(c2nc(Nc3ccc(O)cc3)nc3ccccc23)CC1`, -3.27%.

For `O=C(NC1CCCC1)c1cc(-c2ccccc2)on1`, the max response was 30.6% (active). The value for `O=C(N/N=C/c1sc(N2CCCCC2)nc1-c1cccs1)c1cccnc1` was 20.6% (active); that for `O=C(C1CCN(c2nnc(-n3cccc3)s2)CC1)N1CCc2ccccc2C1` was -2.9%; that for `Cn1ccc(=NC=C(C#N)C#N)c2ccccc21` was 1.04%. Consider `Cc1nc(CN(C)C(=O)CC2C(=O)NCCN2Cc2ccc(F)cc2)cs1` (stereo not drawn), for which the max response was -1.31%. The value for `O=C(Nc1cccnc1)c1cc(Cl)ccc1Cl` was 1.75%. To `Cc1ccc(/C=N/NC(=O)CSc2nc3ccccc3o2)cc1` belongs 38.7% (active). To `O=C(NC1CC1)c1ccc(-c2ccccc2)cc1` belongs 42.7% (active); to `O=C(N/N=C/c1cccc(O)c1)c1cc2c(ccc3ccccc32)o1`, 8.61%. For `CCOc1ccc(CNC(=O)C2CCCN(c3nnc(C)c4c(C)n(-c5ccccc5)nc34)C2)cc1` (stereo not drawn), the max response is -1.93%. To `N=c1c2c(-c3ccccc3)c(-c3ccccc3)n(Cc3ccccc3)c2ncn1CCCO` belongs -6.29%; to `CN(C)Cc1c(O)ccc2occ(C(O)c3ccccc3)c12` (stereo not drawn), 17.6% (active). As to `Cc1ccccc1C1=NC(C(F)(F)F)(C(F)(F)F)c2c(n(-c3ccc(F)cc3)c(=O)[nH]c2=O)N1`, the max response was -1.61%. To `COc1ccc(CNC(=O)COc2cccnc2[N+](=O)[O-])cc1` belongs -2.66%; to `COc1cc(C)c(C(C)C)cc1S(=O)(=O)n1ccnc1`, 0.42%. For the compound `O=C(O)CCS(=O)(=O)c1ccc(-c2ccccc2)cc1`, the max response is -1.33%.

Regarding `Cc1cccc(C)c1NC(=S)N(Cc1cccnc1)Cc1ccccc1Cl`, the max response is -3.98%. The value for `Cc1nc2ccc(C(=O)O)cc2[nH]1` was -7.8%; that for `CC(=O)N1C(C)c2ccccc2C(C)(C)CC12CCCCC2` (stereo not drawn) was -1.42%; that for `CCOc1cc(C(=S)N2CCOCC2)ccc1OS(=O)(=O)c1ccc(Br)cc1` was -1.79%.

On to `COc1ccc(S(=O)(=O)NC(C)C(=O)N2CCCCCC2)cc1` (stereo not drawn), for which the max response was -0.827%. The value for `CC1CCCCC1NC(=O)CCS(=O)(=O)c1ccc2c(c1)NC(=O)CO2` (stereo not drawn) was -2.74%; that for `Cc1c2cnn(CC(=O)NCc3ccccn3)c(=O)c2c(C)n1Cc1ccc(Cl)cc1` was -3.5%. To `Cc1ccc(C(=O)NNC2=Nc3cc([N+](=O)[O-])ccc3OC2)cc1` belongs 20.2% (active); to `CN1CCN(c2ccc(NC(=O)c3ccccc3)cc2)CC1`, 30.4% (active). To `Cc1cc(C)c2nc(-c3ccco3)cc(C(=O)O)c2c1` belongs 0.856%; to `CNC(=O)c1cccc2nc3ccccc3nc12`, 1.67%; to `CC(=O)Nc1ccc(NC(=O)COc2ccc(-c3ccccc3)cc2)cc1`, 1.23%. As to `CCc1ccc(NC(=O)N2CCN(c3ccccc3)CC2)cc1`, the max response is 12%. As for `COC(=O)[C@@H](NC(=O)NCc1cccc(OC)c1)C(C)C`, the max response is -2.02%.

On to `O=C(Nc1ccccc1)c1ccc(NC(=O)c2cccs2)cc1`, for which the max response was -4.38%. The value for `O=C(CSc1ccc(-c2ccco2)nn1)NCc1ccc2c(c1)OCO2` was 3.12%; that for `CC(CO)NCC12CC3CC(CC(C3)C1)C2` (stereo not drawn) was -1.89%; that for `Cc1ccccc1-c1nc(CS(=O)(=O)CC(=O)NC(C)c2ccccc2)c(C)o1` (stereo not drawn) was 1.09%. To `COc1ccc(-c2cc(C(=O)NCCCn3ccnc3)no2)cc1` belongs 19.9% (active); to `Cc1nn(C(C)C(=O)NCCC2=CCCCC2)c(=O)c2nn(-c3ccccc3)c(C)c12` (stereo not drawn), 12.2%. The value for `O=C(Oc1ccc([N+](=O)[O-])cc1)c1ccc2ccccc2n1` was 33.2% (active); that for `Cc1nc(CNS(=O)(=O)c2cccnc2)cs1` was -2.9%. On to `Cn1ncc(Br)c1C(=O)NCc1cccs1`, for which the max response was 2.99%.
